Experiment [1] in a line: OV-KATE Cancer Cell Toxicity qHTS against the NCATS CANVASS Library (AID 1347345). Also: potency is read from the fitted curve at half-maximal effect. A digest of the protocol: (§1)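 Viability read-out: CellTiter-Glo luminescence after 72 h compound exposure at 37 °C/5% CO2. Cells plated at 1000/well, 4 h pre-incubation; 11-point titration. Bortezomib served as control.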
A general note: Quantitative high-throughput screening tests each substance at several concentrations.

A short description of experiment [2]: U-118MG Cancer Cell Toxicity qHTS against the NCATS CANVASS Library (AID 1347351). Also: potency is read from the fitted curve at half-maximal effect. A digest of the protocol:
as §1

Experiment [3] is described as follows: COV-362 Cancer Cell Toxicity qHTS against the NCATS CANVASS Library (AID 1347352). Also: potency is read from the fitted curve at half-maximal effect. A digest of the protocol:
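qHTS cytotoxicity: compounds tested in 11 concentrations on 1000 seeded cells per well over 72 h; bortezomib served as control; signal from CellTiter-Glo luminescence.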

Experiment [4] in a line: HPAF-II 24hr Apoptosis Induction qHTS against the NCATS CANVASS Library (AID 1347356). Put shortly: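 Apoptosis induction in HPAF-II pancreatic cancer cells is measured as caspase-3/7 luminescence after a 24-hour exposure to compounds.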
Experiment [5] can be described thus: HPAF-II 12hr Apoptosis Induction qHTS against the NCATS CANVASS Library (AID 1347358). A digest of the protocol: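 Apoptosis in HPAF-II pancreatic cancer cells is scored as caspase 3/7 luminescence following a 12-hour exposure to an 11-point compound series.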
Experiment [6] can be described thus: HEK293 24hr Apoptosis Induction qHTS against the NCATS CANVASS Library (AID 1347359). Also: potency is read from the fitted curve at half-maximal effect. A digest of the protocol:
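Caspase-3/7 activation measured as luminescence from the DEVD-based Caspase-Glo reagent, 15 min at room temperature, following 24-hour compound treatment of HEK293 cells.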

Experiment [7] can be described thus: HPAF-II 18hr Apoptosis Induction qHTS against the NCATS CANVASS Library (AID 1347360). A digest of the protocol:
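Caspase-3/7 activation was measured with luminescent Caspase-Glo 3/7 reagent (15 min, RT) in HPAF-II cancer cells (500 cells/well). Before detection, cells had been treated for 18 h at 37 C with compounds (11 points).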

The nature of experiment [8]: HEK293 12hr Apoptosis Induction qHTS against the NCATS CANVASS Library (AID 1347361). Also: potency is read from the fitted curve at half-maximal effect. A digest of the protocol:
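HEK293 cells (500/well, DMEM + 10% FBS) were exposed to natural products across an 11-point series for 12 hours at 37 degrees C. Caspase-3/7 activity was then measured with DEVD luciferase luminescence after 15 min at room temperature.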

For experiment [9], the target named is Luciferin 4-monooxygenase (Photinus pyralis) (UniProt P08659). The experiment is described as follows: Firefly luciferase counterscreen qHTS: Assay Interference Panel against the NCATS CANVASS Library (AID 1347363). Also: series mostly up to about 57 µM. A digest of the protocol:
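Luminescence inhibition readout: compounds (11-point qHTS) sat 15 min at room temperature with substrate mix (0.013 mM luciferin and ATP), then firefly luciferase was added and signal read 5 min later.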
(In general: The purpose of a counterscreen is to sort out artefacts and off-target activity.)

Experiment [10] can be described thus: KB-3-1 Cancer Cell Toxicity qHTS against the NCATS CANVASS Library (AID 1347366). Also: nearly all actives have a fitted effect of over 75% in size. Also: potency is read from the fitted curve at half-maximal effect. A digest of the protocol:
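CellTiter-Glo luminescence measured viability after 72 h at 37C. KB-3-1 cells were seeded at 500 per well in DMEM/10% FBS.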

The nature of experiment [11]: qHTS for ATAD5 Agonist screened against the NCATS CANVASS Library (AID 1347367).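 Also: luciferase reporter driven by ATAD5 which rises upon DNA damage.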 Put shortly: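 Genotoxicity via ATAD5-luciferase luminescence after 16 h compound exposure (11-point series) at 37C in HEK293T-ATAD5 cells. CellTiter-Fluor viability read precedes the luminescence read; MMS serves as positive control.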
Experiment [12] in a line: MCF7 Cancer Cell Toxicity qHTS against the NCATS CANVASS Library (AID 1347369). Also: potency is read from the fitted curve at half-maximal effect. A digest of the protocol:
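Cytotoxicity was measured as CellTiterGlo luminescence (ATP) after 72 h at 37 °C. The cells were MCF7 at 500 per well, with an 11-point compound concentration series.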

A short description of experiment [13]: J3T Cancer Cell Toxicity qHTS against the NCATS CANVASS Library (AID 1347371). Also: potency is read from the fitted curve at half-maximal effect. Put shortly:
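Viability of the J3T glioma line from dog is scored by ATP luminescence after a 72 hr incubation with natural products.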

In experiment [14] the target is Nuclear receptor subfamily 1 group I member 3 (Homo sapiens) (UniProt Q14994). As to the kind of experiment: qHTS for Constitutive Androstane Receptor (CAR) Antagonist screened against the NCATS CANVASS Library (AID 1347372). Also: potency is read from the fitted curve at half-maximal effect. A digest of the protocol: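 HepG2-CYP2B6-hCAR double-stable cells plated, 4hr attach; cpd pin-transferred; CITCO 50 nM final; 24hr 37C/5% CO2; CellTiter-Fluor 1hr (fluorescence), then ONE-Glo luminescence.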
Chain of Nuclear receptor subfamily 1 group I member 3 (Homo sapiens) (Q14994 whole entry, looked up): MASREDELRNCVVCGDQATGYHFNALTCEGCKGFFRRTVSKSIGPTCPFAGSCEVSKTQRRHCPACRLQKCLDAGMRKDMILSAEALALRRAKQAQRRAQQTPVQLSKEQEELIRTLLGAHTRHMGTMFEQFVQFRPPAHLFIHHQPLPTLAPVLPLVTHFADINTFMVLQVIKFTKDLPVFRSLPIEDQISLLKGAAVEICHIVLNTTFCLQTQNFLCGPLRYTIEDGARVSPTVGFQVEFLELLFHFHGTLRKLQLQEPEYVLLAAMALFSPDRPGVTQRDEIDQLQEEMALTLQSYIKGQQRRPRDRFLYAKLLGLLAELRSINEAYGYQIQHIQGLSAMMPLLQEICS

Experiment [15] shares this target. The experiment is described as follows: qHTS for Constitutive Androstane Receptor (CAR) Agonist screened against the NCATS CANVASS Library (AID 1347373).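 Also: every well also contained 1.5 µM PK11195 alongside the test compound.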 A digest of the protocol: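 CAR agonism is scored as CYP2B6-promoter luciferase induction in a double-stable transfected HepG2 line, where 1.5uM PK11195 is included in each well. Compounds were tested over a 24hr exposure.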

The nature of experiment [16]: 10-beta competent E. coli microbial cell viability qHTS against the NCATS CANVASS Library (AID 1347376). Also: series mostly up to about 46 µM. A digest of the protocol:
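Cytotoxicity toward competent E. coli is scored from cellular ATP content via BacTiter-Glo luminescence following overnight compound exposure at 37C, 5% CO2.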

A short description of experiment [17]: qHTS for H2AX Agonists against the NCATS CANVASS Library (AID 1347378). A digest of the protocol:
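Phospho-H2AX (S139) in CHO-K1 lysates measured by HTRF, reported as 665/615 nm emission ratio after 24 hr antibody incubation at room temperature. Cells were first treated with a compound series for 3 hr at 37C (0.76% DMSO final).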

Experiment [18] in a line: qHTS for Inflammasome Signaling Inhibitors: IL-1-beta AlphaLISA screen against the NCATS CANVASS Library (AID 1347379).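 Also: human THP-1 cells primed with LPS then triggered with ATP.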 A digest of the protocol:
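Human THP-1 cells were pretreated 1 hr at 37 °C with compounds (up to 57.5 uM final), then stimulated with LPS (250 ng/mL final) and ATP (1.25 mM final). Secreted IL-1B was read by AlphaLISA after 16 hr.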

Experiment [19] is described as follows: Inflammasome Signaling qHTS Counterscreen: IL-1-beta AlphaLISA counterscreen against the NCATS CANVASS Library (AID 1347381).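 Also: cell-free check with purified IL-1β in medium and no THP-1 cells; series mostly up to about 57 µM.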 Put shortly:
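To flag interference with the AlphaLISA read-out, a known amount of purified IL-1-beta (4 pg) replaced cell supernatant. Detection used anti-IL-1-beta acceptor beads, biotinylated antibody and streptavidin donor beads at room temperature.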

A short description of experiment [20]: Viability qHTS for inhibitors of the SERCaMP assay screened against the NCATS CANVASS Library (AID 1347400). Also: nearly all actives have a fitted effect of over 70% in size. Also: potency is read from the fitted curve at half-maximal effect. A digest of the protocol:
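Cytotoxicity counter-screen: ATP content (CellTiter-Glo luminescence) of SH-SY5Y-GLuc SERCaMP MJH297 cells after 48 h at 37C with compounds in an 11-point qHTS series.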

Results filed as inconclusive are left out. Activity calls are given as the source filed them. Calls follow the shape of the dose curve; as a rule, active = well fitted curve in the direction sought with a large enough effect; inconclusive = small, poorly fitted or top-dose-only effect, or another doubt; inactive = no such curve, though single readings can be large; an effect the other way counts as inactive or inconclusive.

Chain of Luciferin 4-monooxygenase (Photinus pyralis) (P08659 whole entry, looked up): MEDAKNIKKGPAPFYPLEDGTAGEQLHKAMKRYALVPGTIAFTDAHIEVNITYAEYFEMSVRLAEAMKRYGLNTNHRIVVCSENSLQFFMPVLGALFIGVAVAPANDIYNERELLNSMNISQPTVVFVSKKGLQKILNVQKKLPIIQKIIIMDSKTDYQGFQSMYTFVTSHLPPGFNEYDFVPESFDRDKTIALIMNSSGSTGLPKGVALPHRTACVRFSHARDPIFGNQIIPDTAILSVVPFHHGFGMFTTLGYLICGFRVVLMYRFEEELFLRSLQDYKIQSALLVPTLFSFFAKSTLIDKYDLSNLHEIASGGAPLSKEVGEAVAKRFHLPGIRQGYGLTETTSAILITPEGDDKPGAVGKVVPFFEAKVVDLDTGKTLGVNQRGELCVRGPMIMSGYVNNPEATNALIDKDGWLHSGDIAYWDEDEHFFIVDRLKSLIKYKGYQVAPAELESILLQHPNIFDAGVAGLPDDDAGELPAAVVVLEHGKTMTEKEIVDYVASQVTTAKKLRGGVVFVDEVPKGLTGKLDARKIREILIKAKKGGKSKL

As to `O=C1C[C@@H](c2ccc(O)c(-c3c(O)cc(O)c4c3O[C@H](c3ccc(O)cc3)CC4=O)c2)Oc2cc(O)cc(O)c21`, the Potency entry in experiment [1], in experiment [2], in experiment [3], in experiment [5], in [6] and in [7] was “inactive” throughout. The Potency result in [8], in [9], in experiment [10], in [11], in experiment [12] and in [13] was “inactive” in each case. Moreover, the Potency result in experiment [14], in [17], in experiment [18] and in experiment [20] was “inactive” throughout. For the same molecule, the result in [4], in experiment [15], in [16] and in experiment [19] was inactive.

As to `O=C(O)[C@@]12COC3(O)C1CCN1CC[C@H]3[C@@H]1c1c2[nH]c2ccccc12`, the Potency result in experiment [1], in [2], in experiment [3], in [5], in experiment [6] and in [7] was “inactive” each time. Also, the Potency result in experiment [8], in [9], in experiment [10], in [11], in experiment [12] and in experiment [13] was “inactive” each time. The Potency entry in experiment [14], in experiment [17], in experiment [18] and in [20] was “inactive” in each case. Moreover, the molecule was called inactive in experiment [4], in experiment [15], in [16] and in [19].

As for `CCCCCCCCCCCCCCC[C@H](O)C[C@@H](O)C[C@@H](O)C[C@@H](O)C[C@@H](O)C[C@H]1CC=CC(=O)O1`, the Potency was 2.11 µM (active) in [1]; 2.11 µM (active) in experiment [2]; 3.34 µM (active) in [3]; 26.4 µM (active) in experiment [6]; 9.35 µM (active) in experiment [8]; 9.35 µM (active) in [10]. Moreover, the Potency in [12] is 7.39 µM (active); in experiment [13], 3.72 µM (active); in experiment [14] it was 8.31 µM (active); in [18], 3.06 µM (active); in experiment [20], 12 µM (active). Further, the Potency result in experiment [9] and in [11] was “inactive” each time. The outcome in [15], in experiment [16] and in [19] was inactive.

On to `CC1(C)CC[C@]2(C(=O)O)CC[C@]3(C)C(=CC[C@@H]4[C@@]5(C)C[C@@H](O)[C@H](O)C(C)(C)[C@@H]5CC[C@]43C)[C@@H]2C1`, for which the Potency result in experiment [1], in experiment [3], in [5], in [6], in experiment [7] and in experiment [8] was “inactive” in each case. Further, the Potency result in experiment [9], in [10], in [11], in experiment [12], in experiment [13] and in [14] was “inactive” each time. The Potency result in experiment [18] and in [20] was “inactive” in each case. Moreover, the outcome in experiment [4], in [15], in experiment [16] and in experiment [19] was inactive.

For `COc1ccc([C@@H]2c3cc(OC)c(OC)cc3C(=O)C(C)C2C)cc1OC` (stereo not given in full), the Potency entry in [1], in [2], in experiment [3], in experiment [5], in experiment [6] and in experiment [7] was “inactive” each time. The Potency result in [8], in experiment [9], in experiment [10], in experiment [11], in experiment [12] and in experiment [13] was “inactive” in each case. For the same molecule, the Potency entry in [14], in experiment [17] and in experiment [18] was “inactive” in each case. For the same molecule, the molecule was classed as inactive in experiment [4], in [15], in experiment [16] and in experiment [19].

As to `C=C(C)C(=O)O[C@H]1C[C@H](C)[C@@H](OC(C)=O)CC[C@@]2(C)O[C@@H]2[C@H]2OC(=O)C(COC(C)=O)=C12`, the Potency was 4.2 µM (active) in experiment [1]; 9.35 µM (active) in experiment [8]; 23.4 µM (active) in experiment [12]; 6.62 µM (active) in experiment [13]; 9.68 µM (active) in [18]; 9.57 µM (active) in experiment [20]. The Potency result in [3], in experiment [9] and in experiment [17] was “inactive” throughout. Besides, the call in [15], in experiment [16] and in experiment [19] was inactive.

(Values after PubChem BioAssay (NCATS).)
